Measurements: PubChem BioAssay AID1159580 (chemical genetic matrix, 2015)
“And” between values parts separate entries of the source, which are not always exact repeats. Equal entries are not always repeated. Among all 5,500 compounds or so, about 2,000 (36%) were called active. Not shown: some 18% with an inconclusive outcome. Cut-off read from the data, not from the text of the source: active = normalized growth mostly below about 0.91 (no sharp cut-off); inconclusive = no clear call, values can overlap the other calls; inactive = mostly above about 0.92. Some of the results follow.

Assay: chemical genetic growth profiling, strain panel (AID 1159580);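 note: tested at 20 µM; growth read once vehicle control cultures reached saturation at 30 °C; 1 = growth at the plate median or of vehicle wells; lower values mean less growth of the strain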
Conditions: S. cerevisiae deletion strains, growth OD

Measured: normalized growth

c1cncc(C2CCCCN2)c1 (configuration not stated)
inactive: locus YAL021C, strain ccr4, hits give low values 0.986 | locus YAL026C, strain drs2, hits give low values 0.999 | locus YAL030W, strain snc1, hits give low values 1 | locus YBL061C, strain skt5, hits give low values 0.995 | locus YBR009C, strain hhf1, hits give low values 0.995 | locus YBR021W, strain FUR4, hits give low values 1.02 | locus YBR023C, strain chs3, hits give low values 0.998 | locus YBR171W, strain sec66, hits give low values 0.985 | locus YBR229C, strain ROT2, hits give low values 1.02 | locus YBR231C, strain swc5, hits give low values 0.991 | locus YBR279W, strain paf1, hits give low values 0.99 | locus YCL011C, strain gbp2, hits give low values 0.997 | locus YCL016C, strain dcc1, hits give low values 0.996 | locus YCL029C, strain bik1, hits give low values 0.982 | locus YCL061C, strain MRC1, hits give low values 0.988 | locus YCL069W, strain vba3, hits give low values 0.993 | locus YCR088W, strain abp1, hits give low values 0.993 | locus YDL005C, strain med2, hits give low values 0.997 | locus YDL035C, strain GPR1, hits give low values 1.04 | locus YDL040C, strain nat1, hits give low values 0.992 | locus YDL074C, strain BRE1, hits give low values 1.01 | locus YDL101C, strain DUN1, hits give low values 1.01 | locus YDL185W, strain tfp1, hits give low values 1 | locus YDL192W, strain arf1, hits give low values 0.998 | locus YDR001C, strain nth1, hits give low values 0.991 | locus YDR069C, strain doa4, hits give low values 0.988 | locus YDR101C, strain arx1, hits give low values 0.971 | locus YDR137W, strain rgp1, hits give low values 0.996 | locus YDR159W, strain sac3, hits give low values 0.979 | locus YDR162C, strain NBP2, hits give low values 1 | locus YDR195W, strain ref2 0.98 | locus YDR297W, strain sur2, hits give low values 0.986 | locus YDR318W, strain mcm21, hits give low values 1.01 | locus YDR334W, strain swr1, hits give low values 0.99 | locus YDR335W, strain msn5, hits give low values 0.994 | locus YDR388W, hits give low values 0.996 | locus YDR392W, strain spt3, hits give low values 0.99 | locus YDR502C, strain sam2, hits give low values 0.995 | locus YEL003W, strain gim4, hits give low values 1.01 | locus YEL037C, strain rad23, hits give low values 0.999 | locus YEL061C, strain CIN8 (second series), hits give low values 0.992 | locus YEL061C, strain CIN8, hits give low values 0.999 | locus YER015W, strain faa2, hits give low values 0.997 | locus YER016W, strain bim1, hits give low values 0.995 | locus YER110C, hits give low values 0.98 | locus YER111C, strain swi4, hits give low values 0.989 | locus YER155C, strain BEM2 (second series), hits give low values 0.996 | locus YER155C, strain BEM2, hits give low values 1.01 | locus YER167W, strain BCK2, hits give low values 0.993 | locus YFR010W, strain ubp6, hits give low values 0.989 | locus YGL078C, strain dbp3, hits give low values 1 | locus YGL086W, strain mad1, hits give low values 0.978 | locus YGL167C, strain pmr1, hits give low values 0.989 | locus YGL173C, strain kem1, hits give low values 0.984 | locus YGL227W, strain vid30, hits give low values 0.983 | locus YGL240W, strain doc1, hits give low values 0.981 | locus YGL248W, strain PDE1, hits give low values 1.03 | locus YGL253W, strain hxk2, hits give low values 0.986 | locus YGR078C, strain PAC10, hits give low values 1.01 | locus YGR135W, strain pre9, hits give low values 0.999 | locus YGR252W, strain gcn5, hits give low values 0.969 | locus YHR013C, strain ard1, hits give low values 1 | locus YHR027C, strain rpn1, hits give low values 0.985 | locus YHR030C, strain SLT2, hits give low values 1.01 and 1.02 | locus YHR079C, strain IRE1 (second series), hits give low values 0.998 | locus YHR079C, strain IRE1, hits give low values 1 | locus YHR094C, strain hxt1, hits give low values 0.996 | locus YHR129C, strain ARP1, hits give low values 1 | locus YHR142W, strain chs7, hits give low values 0.985 | locus YHR200W, strain rpn10, hits give low values 0.999 | locus YIL066C, strain RNR3, hits give low values 1.01 | locus YIL073C, strain SPO22, hits give low values 0.996 | locus YIL125W, strain kgd1, hits give low values 0.986 | locus YIR030C, strain dcg1, hits give low values 0.988 | locus YJL092W, strain hpr5, hits give low values 0.995 | locus YJL095W, strain BCK1 (second series), hits give low values 1.01 | locus YJL095W, strain BCK1, hits give low values 1.05 and 0.994 | locus YJL115W, strain asf1, hits give low values 0.986 | locus YJL129C, strain trk1, hits give low values 0.999 | locus YJL134W, strain LCB3, hits give low values 1.01 | locus YJL154C, strain vps35, hits give low values 0.991 | locus YJL164C, strain tpk1, hits give low values 0.998 | locus YJL166W, strain qcr8, hits give low values 0.993 | locus YJL168C, strain set2, hits give low values 0.995 | locus YJL187C, strain SWE1 (second series), hits give low values 1.03 | locus YJL187C, strain SWE1, hits give low values 1.01 | locus YJR043C, strain POL32, hits give low values 1.02
